In PubChem BioAssay (NCATS):
“And” between values parts separate entries of the source, which are not always exact repeats. Equal values may be shown once. Results filed as inconclusive are left out. The source made the active and inactive calls. Unless noted, calls follow the shape of the dose curve; as a rule, active = well fitted curve in the direction sought with a large enough effect; inconclusive = small, poorly fitted or top-dose-only effect, or another doubt; inactive = no such curve, though single readings can be large; an effect the other way counts as inactive or inconclusive.

Assays:
[1] = Cell Viability - HepG2 (AID 433; calls by dose curve;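 also: potency is read from the fitted curve at half-maximal effect; cells exposed to compound for 40 hours; potency for ATP loss meaning cytotoxicity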); details: qHTS
Procedure, shortened: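 In this qHTS format, a 40 h, 37 °C compound incubation of HepG2 cells in complete medium precedes a 20 min CellTiter-Glo step at room temperature. Tamoxifen and doxorubicin serve as positive controls; Hill-equation fits yield AC50.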

[2] = Cell Viability - MRC5 (AID 434; calls by dose curve;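 also: potency is read from the fitted curve at half-maximal effect; cells exposed to compound for 40 hours at 37 °C; potency reflects cytotoxicity seen as loss of intracellular ATP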); details: MRC5 lung fibroblast viability, qHTS
Procedure, shortened: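 ATP luminescence read-out (CellTiter-Glo, 20 min RT) after 40 hr, 37 °C compound exposure of 1500 MRC5 cells/well. Data normalized to DMSO (basal) and 100 uM tamoxifen (100% inhibition); AC50 from standard Hill equation.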

[3] = target: Mitogen-activated protein kinase 10 (Mus musculus) (UniProt Q61831); assay: JNK3 AlphaScreen Assay (AID 530; active = well fitted curve in either direction with a large enough effect, not every such curve was filed as active;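 also: kinase came from lysate of stimulated human HepG2 cells; signal reports phosphorylation of biotinylated GST-cJun 1-79 at Ser73 with 10 µM ATP; % is scaled to controls: 0 for no effect and ±100 for the full control effect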); details: JNK3 lysate, c-Jun phosphorylation; series mostly up to 57.1 µM
Procedure, shortened: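 HepG2 lysate (IL-1b/TNFa pre-activated) + biotin-GST-cJun 1-79 + anti-pSer73 cJun; cpd titration, 15 min RT; ATP 10 uM start; Tris pH 7.6, MgCl2, DTT, vanadate; beads in EDTA buffer; AlphaScreen.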

[4] = Cell Viability - Mesenchymal (AID 546); details: mesenchymal cells viability, qHTS; series mostly up to 91.7 µM;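 also: cells exposed to compound for 40 hours before reading; 0% = DMSO only and -100% = 100 µM tamoxifen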
Procedure, shortened: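 Human renal mesenchymal cells (glomerulus-derived), 1000 cells/well, 5 hr 37 °C pre-incubation; compound 40 hr, 37 °C; CellTiter-Glo, 20 min RT; luminescence; AC50 via Hill equation.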

[5] = Cellular Toxicity (caspase-3) HUV-EC-C (AID 656); details: HUV-EC-C cells, caspase-3 activation (apoptosis), vehicle = 0, 100 µM tamoxifen = 100%; series mostly up to 92.2 µM;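 also: 0% = DMSO basal and 100% = 100 µM tamoxifen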
Procedure, shortened: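 Concentration-dependent caspase 3/7 induction was assessed in HUV-EC-C cells exposed for 16 hours. Data scaled between DMSO and tamoxifen (100 uM) controls.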

[6] = Cellular Toxicity (caspase-3) SK-N-SH (AID 661); details: SK-N-SH caspase-3 activation, qHTS; series mostly up to 91.7 µM;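 also: 0% = DMSO basal and 100% = 10 µM staurosporine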
Procedure, shortened: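 Luminescent Caspase-Glo 3/7 read-out after 16 hr compound exposure of SK-N-SH neuroblastoma cells at 37 °C. Signal increase normalized to DMSO (basal) and 10 uM staurosporine (100%); AC50 from Hill equation fits of qHTS concentration-response data.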

[7] = MultiTox-Fluor Cytotoxicity Assay - LYMP1-003 - Live Cells (AID 962); details: LYMP1-003 lymphoblastoid cells, MultiTox-Fluor live-cell protease fluorescence; series mostly up to 92.2 µM;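 also: cells exposed to compound for 16 hours at 37 °C; 0% = DMSO only and full loss = 92 µM tetraoctylammonium bromide; cytotoxic hits lower the live-cell protease signal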
Procedure, shortened: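 Readout: live-cell fluorescence (Ex/Em=405/510) from GF-AFC cleavage after 60 min MultiTox-Fluor reagent at room temperature. Lymphoblastoid LYMP1-003 cells, 16 hr compound treatment, 37 C. Concentration-response fitted to standard Hill equation for AC50.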

[8] = Cell Viability - LYMP2-005 (AID 967); details: LYMP2-005 lymphoblastoid cell viability; series mostly up to 92.2 µM;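 also: plate controls were DMSO only for no effect and 92 µM tetraoctylammonium bromide control for full effect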
Procedure, shortened: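 Luciferase-based ATP quantitation served as the viability measure in human lymphoblastoid LYMP2-005 cells exposed to test compounds for 24 h at 37 C in complete culture medium. Potency (AC50) was obtained by fitting concentration-response curves with the Hill equation.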

[9] = Cell Viability - LYMP2-021 (AID 974); details: LYMP2-021 lymphoblastoid cells viability; series mostly up to 92.2 µM;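 also: compound exposure lasts 24 hours at 37 °C; % is scaled to controls: 0 for no effect and ±100 for the full control effect; nearly all actives have a fitted effect of over 55% in size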
Procedure, shortened: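 ATP luminescence (CellTiter-Glo, 30 min RT) after 24 h compound exposure at 37 C; 2500 human lymphoblastoid cells/well, 5 h settle beforehand. Cytotoxicity = concentration-dependent ATP drop, AC50 by Hill fit.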

[10] = Cell Viability - LYMP2-006 (AID 978); details: LYMP2-006 lymphoblastoid cell viability, qHTS; series mostly up to 92.2 µM; also: % is scaled to controls: 0 for no effect and ±100 for the full control effect; nearly all actives have a fitted effect of over 60% in size
Procedure, shortened: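 In this cytotoxicity screen, the human lymphoblastoid line grew in complete medium with test compounds for 24 hr at 37 C. Cellular ATP served as the viability signal.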

[11] = Cell Viability - LYMP2-007 (AID 979); details: LYMP2-007 lymphoblastoid cell viability; series mostly up to 92.2 µM;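 also: cells exposed to compound for 24 h before reading; 0% = DMSO only and the negative end = 92 µM tetraoctylammonium bromide; nearly all actives have a fitted effect of over 60% in size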
Procedure, shortened: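 qHTS cytotoxicity: 2500 cells/well, 5 hr 37 C settle, compound 24 hr 37 C, CellTiter-Glo 30 min RT, luminescence. Decrease in ATP = toxicity. AC50 by standard Hill equation; tetraoctylammonium bromide positive control.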

[12] = target: Vitamin D3 receptor (Homo sapiens) (UniProt P11473); assay: qHTS assay for small molecule antagonists of vitamin D receptor signaling (AID 588541; calls by dose curve;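 also: receptor activated by calcitriol during compound treatment; % is scaled to controls: 0 for no effect and ±100 for the full control effect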); details: HEK293T VDR-UAS-bla, beta-lactamase ratio, antagonist mode; series mostly up to 76.7 µM
Procedure, shortened: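 VDR-UAS-bla HEK293T cells in 2% charcoal-stripped FBS were stimulated with 1-alpha,25-dihydroxyvitamin D3 (3 nM final) plus compound for 16 h at 37 C. The beta-lactamase CCF4 readout was normalized to 50 nM agonist and DMSO, and Hill fits gave IC50.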

[13] = target: Thyroid hormone receptor beta (Homo sapiens) (UniProt P10828); assay: qHTS assay for small molecule agonists of thyroid hormone receptor beta signaling (AID 588545; calls by dose curve;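 also: 0% = DMSO only and 100% = 10 nM T3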); details: TR-UAS-bla GripTite HEK 293, beta-lactamase ratio, agonist mode, 18 h; series mostly up to 76.7 µM
Procedure, shortened: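 Compounds were tested as agonists in TR-UAS-bla-GripTite HEK 293 cells. After 18 hrs at 37 C, CCF4 substrate was added and fluorescence read after 2 hrs at room temperature.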

[14] = target: Thyroid hormone receptor beta (Homo sapiens) (UniProt P10828); assay: qHTS assay for small molecule antagonists of thyroid hormone receptor beta signaling (AID 588547; active = well fitted inhibition curve with a large enough effect in the signal ratio, with a control signal flat, not every such curve was filed as active; the % refers to the signal ratio;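 also: cells stimulated with 0.4 nM T3 agonist during compound exposure; % is scaled to controls: 0 for no effect and ±100 for the full control effect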); details: TR-UAS-bla HEK293, beta-lactamase ratio, antagonist mode, 18 h
Procedure, shortened: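 TR-UAS-bla GripTite HEK293 cells in 2% charcoal/dextran FBS medium; compounds 0.59 nM to 92 uM with T3 at 0.4nM final, 18 h at 37 C. Beta-lactamase read by CCF4 fluorescence (460/530 nm); Hill fits gave IC50 and efficacy.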

[15] = target: Nuclear receptor subfamily 1 group I member 2 (Rattus norvegicus) (UniProt Q9R1A7); assay: qHTS assay for small molecule activators of the rat pregnane X receptor (rPXR) signaling pathway (AID 651751; call rule not given here; also: 0% is about no effect); details: rPXR reporter cells, luciferase (One-Glo), 24 h
[16] = qHTS assay for small molecule activators of the human pregnane X receptor (PXR) signaling pathway (AID 720659; call rule not given here; also: 0% is about no effect); details: DPX-2 HepG2 CYP3A4-luciferase, 24 h; series mostly up to 92.3 µM
[17] = Cellular Toxicity (caspase-3) H-4-II-E (AID 663); details: H-4-II-E rat hepatoma; Potency: caspase-3 activation; series mostly up to 92.2 µM;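 also: cells exposed to compound for 16 hr before readout; 0% = DMSO basal and 100% = 100 µM tamoxifen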
Procedure, shortened: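 H-4-II-E rat hepatoma, 1500 cells/well, 5 hr settle at 37 °C; compound 16 hr, 37 °C, complete medium; Caspase-Glo 3/7, 20 min RT; luminescence. DMSO = 0%, 100 uM tamoxifen = 100%; Hill-equation AC50.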

[18] = MultiTox-Fluor Cytotoxicity Assay - LYMP1-002 - Dead Cells (AID 960); details: LYMP1-002 lymphoblastoid cells, dead-cell protease fluorescence; series mostly up to 46.1 µM;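 also: 0% = DMSO and 100% = tetraoctylammonium bromide; nearly all actives have a fitted effect of over 60% in size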
Procedure, shortened: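 Readout: fluorescence at 485/520 from cell-impermeant bis-AAF-R110 cleaved by proteases leaking from damaged cells. LYMP1-002 lymphoblastoid line, 16 hr compound treatment at 37 C, concentration-response in qHTS format; Hill-equation AC50 values.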

[19] = Cell Viability - LYMP2-023 (AID 975); details: LYMP2-023 lymphoblastoid cell viability; series mostly up to 92.2 µM;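 also: cellular ATP measured by luciferase luminescence as viability proxy; plate controls were DMSO only for no effect and 92 µM tetraoctylammonium bromide control for full effect; nearly all actives have a fitted effect of over 55% in size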
Procedure, shortened: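 CellTiter-Glo luminescence after 30 min at room temperature; decrease in intracellular ATP reflects toxicity. Cells: human lymphoblastoid line, 2500/well, 24 hr compound exposure at 37 C. AC50 fitted to standard Hill equation from concentration-response.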

[20] = target: Retinoic acid receptor RXR-alpha (Homo sapiens) (UniProt P19793); assay: qHTS assay for small molecule agonists of retinoid X receptor alpha signaling (AID 588544; calls by dose curve;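 also: 0% = DMSO basal wells and 100% = reference agonist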); details: HEK293T RXRa-UAS-bla, beta-lactamase reporter, 18 h; series mostly up to 76.7 µM
Sequence of Retinoic acid receptor RXR-alpha (Homo sapiens) (P19793 whole entry, looked up): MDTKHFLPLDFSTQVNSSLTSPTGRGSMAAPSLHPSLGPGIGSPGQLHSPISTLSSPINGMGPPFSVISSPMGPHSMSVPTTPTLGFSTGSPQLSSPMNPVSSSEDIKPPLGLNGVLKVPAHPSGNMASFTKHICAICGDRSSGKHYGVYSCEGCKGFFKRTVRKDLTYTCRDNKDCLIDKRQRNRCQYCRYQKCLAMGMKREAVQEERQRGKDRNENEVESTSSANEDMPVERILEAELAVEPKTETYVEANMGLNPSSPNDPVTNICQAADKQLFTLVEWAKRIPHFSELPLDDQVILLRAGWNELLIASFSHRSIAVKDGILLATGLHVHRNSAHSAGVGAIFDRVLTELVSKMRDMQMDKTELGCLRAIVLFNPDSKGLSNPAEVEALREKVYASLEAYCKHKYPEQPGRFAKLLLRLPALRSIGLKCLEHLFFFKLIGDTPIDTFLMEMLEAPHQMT

Sequence of Vitamin D3 receptor (Homo sapiens) (P11473 whole entry, looked up): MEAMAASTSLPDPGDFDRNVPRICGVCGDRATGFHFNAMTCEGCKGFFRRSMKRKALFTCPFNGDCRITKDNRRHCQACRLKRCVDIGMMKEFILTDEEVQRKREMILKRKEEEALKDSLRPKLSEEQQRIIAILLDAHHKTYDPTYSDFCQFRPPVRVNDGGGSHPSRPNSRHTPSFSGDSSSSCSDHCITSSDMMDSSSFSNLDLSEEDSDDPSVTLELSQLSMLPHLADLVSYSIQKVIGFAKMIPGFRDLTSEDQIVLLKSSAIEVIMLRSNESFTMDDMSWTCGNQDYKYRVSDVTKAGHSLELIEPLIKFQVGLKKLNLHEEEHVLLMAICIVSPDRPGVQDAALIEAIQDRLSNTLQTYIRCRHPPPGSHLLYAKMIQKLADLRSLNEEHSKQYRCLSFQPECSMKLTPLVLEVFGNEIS
Sequence of Thyroid hormone receptor beta (Homo sapiens) (P10828 whole entry, looked up): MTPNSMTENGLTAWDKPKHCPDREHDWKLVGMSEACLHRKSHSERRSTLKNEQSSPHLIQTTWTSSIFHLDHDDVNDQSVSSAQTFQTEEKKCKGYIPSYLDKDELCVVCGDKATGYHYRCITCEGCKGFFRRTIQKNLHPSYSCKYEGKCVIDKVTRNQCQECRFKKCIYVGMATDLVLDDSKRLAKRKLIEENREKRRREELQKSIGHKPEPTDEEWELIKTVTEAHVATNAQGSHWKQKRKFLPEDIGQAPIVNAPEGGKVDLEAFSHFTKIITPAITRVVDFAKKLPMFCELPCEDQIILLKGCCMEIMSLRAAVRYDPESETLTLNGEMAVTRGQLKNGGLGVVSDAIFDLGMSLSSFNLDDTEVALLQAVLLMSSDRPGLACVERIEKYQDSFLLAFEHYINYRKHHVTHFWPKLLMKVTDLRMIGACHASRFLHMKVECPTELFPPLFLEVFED
Sequence of Nuclear receptor subfamily 1 group I member 2 (Rattus norvegicus) (Q9R1A7 whole entry, looked up): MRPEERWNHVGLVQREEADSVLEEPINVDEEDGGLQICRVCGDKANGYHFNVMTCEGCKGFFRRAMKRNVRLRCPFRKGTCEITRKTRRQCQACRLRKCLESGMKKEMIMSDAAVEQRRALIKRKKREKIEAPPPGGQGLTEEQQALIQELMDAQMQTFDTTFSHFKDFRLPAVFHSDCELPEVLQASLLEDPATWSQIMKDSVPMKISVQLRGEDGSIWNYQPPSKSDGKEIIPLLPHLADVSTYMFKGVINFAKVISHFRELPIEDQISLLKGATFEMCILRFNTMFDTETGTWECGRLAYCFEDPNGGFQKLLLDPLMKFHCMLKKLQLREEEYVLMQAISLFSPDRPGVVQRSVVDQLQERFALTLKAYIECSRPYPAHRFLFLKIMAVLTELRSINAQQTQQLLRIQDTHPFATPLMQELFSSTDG

Cc1ccc(N)cc1N
inactive: Potency [1] > 92 µM | Potency [2] > 92 µM | Potency [3] | Potency [4] | outcome [5] | Potency [6] | outcome [7] | Potency [8] | Potency [9] | Potency [10] | Potency [11] | outcome [12] | Potency [13] | activity change % (negative = inhibition) [14] 0.49% and -2.4% | max response [15] 12.5% and 3.01% | outcome [16]

Clc1cccc(Cl)c1
inactive: Potency [1] > 92 µM | Potency [2] > 92 µM | Potency [3] | Potency [4] | outcome [5] | Potency [6] | Potency [17] | Potency [18] | outcome [7] | Potency [8] | Potency [9] | Potency [19] | Potency [10] | Potency [11] | outcome [12] | outcome [20] | Potency [13] | activity change % (negative = inhibition) [14] 13.8% | max response [15] 1.78% | outcome [16]

Cc1ccc(N)cc1Cl
inactive: Potency [1] > 92 µM | Potency [2] > 92 µM | Potency [3] | Potency [4] | outcome [5] | Potency [17] | Potency [18] | outcome [7] | Potency [8] | Potency [9] | Potency [19] | Potency [10] | Potency [11] | outcome [12] | Potency [13] | activity change % (negative = inhibition) [14] -8.08% | outcome [16]

BrCCc1ccccc1
inactive: Potency [1] > 92 µM | Potency [2] > 92 µM | Potency [3] | Potency [4] | outcome [5] | Potency [6] | Potency [17] | Potency [18] | outcome [7] | Potency [9] | Potency [19] | Potency [10] | Potency [11] | outcome [20] | Potency [13] | activity change % (negative = inhibition) [14] -8.86% | max response [15] -6.29% | outcome [16]

C=CC(=O)OCC(CC)CCCC (stereo not drawn)
inactive: Potency [1] > 92 µM | Potency [2] > 92 µM | Potency [3] | Potency [4] | outcome [5] | Potency [6] | Potency [17] | Potency [18] | outcome [7] | Potency [8] | Potency [9] | Potency [10] | Potency [11] | outcome [12] | outcome [20] | Potency [13] | activity change % (negative = inhibition) [14] -10.5% and 4.22% | max response [15] -2.19% and -0.52% | outcome [16]

CN(C)c1ccccc1
inactive: Potency [1] > 92 µM | Potency [2] > 92 µM | Potency [3] | Potency [4] | outcome [5] | Potency [6] | Potency [17] | Potency [18] | outcome [7] | Potency [8] | Potency [9] | Potency [19] | Potency [11] | outcome [12] | outcome [20] | Potency [13] | activity change % (negative = inhibition) [14] -1.14% | max response [15] -6.91% | outcome [16]

CC(C#N)CCC#N (stereo not drawn)
inactive: Potency [1] > 92 µM | Potency [2] > 92 µM | Potency [3] | Potency [4] | outcome [5] | Potency [6] | Potency [17] | Potency [18] | outcome [7] | Potency [9] | Potency [19] | Potency [10] | Potency [11] | outcome [12] | outcome [20] | Potency [13] | activity change % (negative = inhibition) [14] 9.23% | max response [15] 3.89% | outcome [16]
